8 compounds from PubChem BioAssay (NCI) can be followed below.

What all share (assay): NCI-60 one-dose screen, 48 h (100 = growth as untreated, 0 = no growth, -100 = all killed)
Assay [1] deals with HCT-15 colon. The conditions noted are these: 10 µM unless noted.
Assay [2] relates to HT29 colon. The conditions noted are these: 10 µM unless noted.
Assay [3] concerns SNB-75 CNS. The note with it: 10 µM unless noted.
Assay [4] has as its system SNB-19 CNS. The note with it: 10 µM unless noted.
For assay [5], the system named is U251 CNS. The note with it: 10 µM unless noted.
Assay [6] has as its system PC-3 prostate. The note with it: 10 µM unless noted.
The subject of assay [7] is SK-MEL-5 melanoma. The note with it: 10 µM unless noted.
Assay [8] has as its system UACC-62 melanoma. The conditions noted are these: 10 µM unless noted.
The subject of assay [9] is LOX IMVI melanoma. The conditions noted are these: 10 µM unless noted.
For assay [10], the system named is SK-MEL-28 melanoma. The note with it: 10 µM unless noted.
In assay [11] the test system is SK-MEL-2 melanoma. The conditions noted are these: 10 µM unless noted.
Assay [12] deals with EKVX NSCLC. The conditions noted are these: 10 µM.
Assay [13] concerns SN12C renal. The note with it: 10 µM unless noted.
The subject of assay [14] is UO-31 renal. The note with it: 10 µM unless noted.
For assay [15], the system named is TK-10 renal. The conditions noted are these: 10 µM unless noted.
Assay [16] concerns ACHN renal. The note with it: 10 µM unless noted.
Assay [17] concerns CAKI-1 renal. The conditions noted are these: 10 µM unless noted.
Assay [18] has as its system A498 renal. The note with it: 10 µM unless noted.
Assay [19] deals with CCRF-CEM leukemia. The note with it: 10 µM.
The subject of assay [20] is MOLT-4 leukemia. The conditions noted are these: 10 µM unless noted.

About 83,000 compounds went through this panel and 20% of them were active in at least one assay; those are over-represented in the sample as a whole.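 Assay: single dose, 48 h. Readout: percent growth (0 = no net growth; negative = cell death). Active: <10.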 Values without a mark were called inactive. Calls of active or inactive are those of the source.

Consider `CC1(C)C(O)NC(Cl)=C(C#N)C1(C#N)C#N` (stereo unspecified), for which the growth in assay [1] is 153%; in assay [2], 101%; in assay [3], 98.4%; in assay [4], 105%; in [5], 110%; in assay [6], 114%. In addition, the growth was 114% in assay [7]; 131% in [8]; 109% in [9]; 108% in assay [10]; 97.6% in assay [11]; 102% in assay [12]. Also, the growth in assay [13] was 127%; in assay [14], 81.3%; in assay [15], 143%; in [16], 127%; in [17], 177%; in assay [18] it was 103%. For the same compound, the growth in assay [19] is 78.8%; in [20], 103%.

`C/C=C(/C)C(=O)OC1C=C(CO)C(=O)C(OC(=O)C2(C)OC2C)C1C(C)C` (stereo unspecified): the growth in [1] is -14.5% (active); in assay [2], -60.3% (active); in [3], 23.6%; in assay [4], 12.1%; in [5], -23.1% (active); in assay [6] it was -7.66% (active). Moreover, the growth is -92.8% (active) in assay [7]; -73.7% (active) in assay [8]; -83.8% (active) in [9]; -49% (active) in assay [10]; -49.7% (active) in [11]; -11.8% (active) in [12]. Besides, the growth in assay [13] was -44.4% (active); in assay [14], -96.3% (active); in assay [15], -31.8% (active); in [16] it was -96.8% (active); in [17] it was -23.6% (active); in assay [18] it was 1.46% (active). Besides, the growth in assay [19] is 1.28% (active).

With `Nc1cc(N)c2nc(-c3ccccc3)c(NCCc3ccc(Cl)c(Cl)c3)nc2c1`, the growth was -87.7% (active) in [1]; -36.3% (active) in [2]; -33.7% (active) in assay [3]; -69.4% (active) in assay [4]; -100% (active) in assay [5]; -90.5% (active) in assay [6]. Further, the growth was -99.1% (active) in assay [7]; -91.7% (active) in assay [8]; -91.5% (active) in [9]; -79.3% (active) in assay [10]; -62.7% (active) in assay [11]; -100% (active) in [12]. Moreover, the growth in assay [13] is -96.6% (active); in assay [14], -93% (active); in assay [15] it was -92.5% (active); in [16], -100% (active); in assay [17], -92.4% (active); in assay [18], -34.4% (active). Also, the growth in [19] was -66.1% (active); in assay [20] it was -16.4% (active).

Turning to `CCCCCCCCCCCCCCCCCC1=NCCN1CCNC(C)=O`, the growth in [1] was 74.6%; in [2] it was 57.3%; in assay [3], 83.5%; in assay [4], 101%; in assay [5] it was 79.1%; in [6], 80.3%. For the same compound, the growth was 102% in assay [7]; 107% in assay [8]; -14.6% (active) in assay [9]; 98.1% in assay [10]; 111% in assay [11]; 80% in assay [12]. Besides, the growth in assay [13] is 104%; in assay [14] it was 83.2%; in assay [15], 103%; in assay [16], 91.4%; in [17] it was 87.6%; in assay [18], 78.4%. The growth in assay [19] was 40.3%.

Take `COc1ccc(Cn2cc3c(c2-c2ccc(OC)cc2)CCc2cnoc2-3)cc1`: the growth is 14.2% in assay [1]; 7.18% (active) in assay [2]; 11.4% in assay [3]; 45.5% in assay [4]; 24% in assay [5]; 24.8% in [6]. The growth in assay [7] is 10.6%; in assay [8] it was 44%; in [9] it was 32.2%; in [10] it was 51.2%; in [11], 31%; in assay [12], 49.4%. Moreover, the growth was 26.5% in assay [13]; 25.7% in assay [14]; 69.1% in assay [15]; 30.7% in assay [16]; 14.8% in [17]; 3.78% (active) in [18]. Further, the growth in assay [19] was 9.28% (active).

`Nc1ccc(S(=O)(=O)Nc2cc(F)cc(F)c2)cc1`: the growth is 105% in assay [1]; 102% in assay [2]; 92.8% in assay [3]; 104% in assay [4]; 98.1% in assay [5]; 109% in assay [6]. Besides, the growth in assay [7] is 106%; in assay [8], 88.3%; in assay [9], 91.5%; in assay [10], 120%; in assay [11], 94.5%; in assay [12] it was 80.4%. In addition, the growth in [13] was 105%; in assay [14], 85.4%; in [15], 112%; in assay [16] it was 98.7%; in [17] it was 100%; in assay [18], 95%. In addition, the values for the growth in [19] and in [20] were 93.4% and 72.7%, respectively.

With `CC(=O)NNC(=O)c1sc(NC(C)=O)nc1C`, the growth in assay [1] was 95.7%; in assay [2] it was 87.3%; in assay [3] it was 99.2%; in assay [4] it was 92.4%; in assay [5] it was 102%; in assay [6], 90.8%. The growth in assay [7] was 103%; in assay [8] it was 91.9%; in [9], 94.4%; in assay [10], 95.9%; in assay [11], 35.3%; in assay [12], 115%. Moreover, the growth in assay [13] is 99.4%; in assay [14], 89.1%; in assay [15], 95.2%; in [16], 106%; in [17], 115%; in assay [18] it was 100%. The growth was 88.1% in assay [19] and 94.1% in [20].

For `Oc1ccccc1/C=N/N=C/c1c(O)ccc2ccccc12`, the growth is 70.1% in assay [1]; 100% in assay [2]; 94.2% in assay [3]; 99.4% in assay [4]; 93.2% in assay [5]; 83.8% in assay [6]. In addition, the growth in assay [7] was 93.1%; in assay [8] it was 84.4%; in assay [9] it was 85.2%; in assay [10], 101%; in assay [11] it was 92.4%; in assay [12] it was 72.1%. Also, the growth was 85.1% in [13]; 42.9% in assay [14]; 101% in assay [15]; 80% in [16]; 91.6% in [17]; 123% in [18]. Also, the growth in assay [19] was 7.8% (active).
